Data on twelve molecules can be found in PubChem BioAssay (NCATS).

Assay [1] is described as follows: qHTS Assay for Lipid Storage Modulators (AID 1519; calls by dose curve; as to activity change, negative = inhibition: % is scaled to controls: 0 for no effect and ±100 for the full control effect). The settings on record: Drosophila S3 cells, BODIPY lipid droplet/cell ratio, laser cytometry, cells loaded with oleic acid. The procedure, abridged:
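Cells seeded at 5,000 per well were treated with compounds over a concentration series and loaded with oleic acid (400 uM, as added). Lipid droplet fluorescence (488 nm excitation, 500-530 nm channel) was read by laser-scanning cytometry and normalized to 20 uM Triacsin C.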
(In general: Quantitative high-throughput screening tests each substance at several concentrations.)

Assay [2] concerns the target Alpha-galactosidase A (Homo sapiens) (UniProt P06280). Nature of the assay: Counterscreen for Glucocerebrosidase Inhibitors: qHTS Assay for Human alpha-Galactosidase at pH 4.5 (AID 992). Also: 0% is about no effect. Particulars: purified enzyme, fluorogenic substrate; series mostly up to 76.9 µM. The procedure, abridged: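 Enzyme at 2 nM final was combined with compound (0.7 nM to 77 uM) and 80 uM 4-methylumbelliferyl alpha-D-galactopyranoside in 50 mM citric acid, 0.005% Tween-20, pH 4.5. After 20 min at room temperature, fluorescence was read (Ex 365/Em 440 nm); AC50 came from Hill fits.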
Background: Counterscreens check selectivity or assay interference.

The target of assay [3] is alpha-glucosidase (Oryza sativa, rice) (UniProt Q653V4). Nature of the assay: Counterscreen for Glucocerebrosidase Inhibitors: qHTS Assay for Rice alpha-Glucosidase at pH 5.0 (AID 997).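 Also: 0% = full activity with enzyme and -100% = basal without enzyme.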 The settings on record: rice alpha-glucosidase enzyme activity; series mostly up to 76.9 µM. A digest of the protocol:
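Rice alpha-glucosidase (4 nM final) with 400 uM 4-methylumbelliferyl-alpha-D-glucopyranoside in citrate buffer pH 5.0, 20 min at room temperature, stopped at pH 10; fluorescence 365/440 nm, compounds 0.7 nM–77 uM, AC50 from Hill fits.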

Assay [4] concerns the target DNA repair nuclease/redox regulator APEX1 (Homo sapiens) (UniProt P27695). Nature of the assay: qHTS Validation Assay for Inhibitors of the Human Apurinic/apyrimidinic Endonuclease 1 (APE1) (AID 1705;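 also: TAMRA fluorescence gain over two minutes as APE1 cuts a quenched THF abasic duplex; % is scaled to controls: 0 for no effect and ±100 for the full control effect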). The settings on record: purified APE1 endonuclease activity, fluorescence, titration; series mostly up to 57.1 µM. A digest of the protocol: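 qHTS, 1536-well. APE1 + cpd 15 min RT → 50 nM TAMRA/BHQ-2 THF-abasic dsDNA substrate → kinetic fluorescence, 3 reads/60 s; delta(read3−read1) = reaction progress. No-enzyme buffer = negative control.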

Assay [5] in a line: Counterscreen for APE1 Inhibitors: Fluorescent Dye Displacement Validation Assay (AID 1707).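 Also: plate controls were ThO with dsDNA and no compound for no effect and ThO without dsDNA for full effect.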 The settings on record: fluorescent dye displacement from DNA; series mostly up to 57.1 µM. The procedure, abridged:
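Thiazole Orange displacement from dsDNA: 250 nM ThO with 50 nM TAMRA-labelled abasic-site (tetrahydrofuran) duplex in 50 mM Tris-HCl pH7.5, 50mM NaCl, 2 mM MgCl2, 0.01% Tween-20. Loss of endpoint fluorescence (ex 480 nm, em 540 nm) flags DNA binders.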

Assay [6] in a line: qHTS for differential inhibitors of proliferation of Plasmodium falciparum line 7G8 (AID 1815).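 Also: parasite growth measured after three days of incubation; plate controls were vehicle wells for no effect and reference inhibitor wells for full effect.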 The settings on record: Plasmodium falciparum 7G8 proliferation inhibition; series mostly up to 28.7 µM.
Assay [7] is described as follows: qHTS for differential inhibitors of proliferation of Plasmodium falciparum line GB4 (AID 1816).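 Also: parasite growth measured after 72 h incubation; 0% = vehicle DMSO and -100% = reference inhibitor.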 Particulars: Potency: Plasmodium falciparum GB4 proliferation inhibition; series mostly up to 28.7 µM.
Assay [8] can be described thus: qHTS for differential inhibitors of proliferation of Plasmodium falciparum line 3D7 (AID 1876).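 Also: parasite growth measured after three days of culture; 0% = vehicle wells and -100% = reference inhibitor wells.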 The settings on record: P. falciparum 3D7 proliferation inhibition; series mostly up to 28.7 µM.
For assay [9], the target named is Endonuclease 4 (Escherichia coli (strain K12)) (UniProt P0A6C1). As to the kind of experiment: Counterscreen for APE1 Inhibitors: qHTS Validation Assay for Inhibitors of Endonuclease IV (AID 1708). Also: % is scaled to controls: 0 for no effect and ±100 for the full control effect. The settings on record: E. coli endonuclease IV, DNA cleavage fluorescence; series mostly up to 57.1 µM. The procedure, abridged: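 Concentration-response counterscreen run identically to the APE1 assay: 15 min room-temperature preincubation of 2 nM enzyme with compound, reaction started with 50 nM quenched abasic DNA, progress taken from kinetic fluorescence.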

Assay [10] is described as follows: Cell Viability - LYMP2-008 (AID 980). Also: nearly all actives have a fitted effect of over 60% in size. Also: potency is read from the fitted curve at half-maximal effect. Particulars: LYMP2-008 lymphoblastoid cell viability, qHTS; series mostly up to 92.2 µM. A digest of the protocol: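 LYMP2-008 lymphoblastoid cells (2500/well) plated 5 h, then treated 24 h at 37 C in complete medium. Viability read as intracellular ATP by CellTiter-Glo luminescence after 30 min at room temperature; AC50 from Hill fits.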

Assay [11] in a line: Cell Viability - LYMP2-010 (AID 981). Also: nearly all actives have a fitted effect of over 55% in size. Also: potency is read from the fitted curve at half-maximal effect. The settings on record: LYMP2-010 lymphoblastoid cell viability, qHTS; series mostly up to 92.2 µM. The procedure, abridged: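 Human lymphoblastoid LYMP2-010 cells (2500/well) treated 24 h at 37 C in complete medium; viability read as intracellular ATP by CellTiter-Glo luminescence. AC50 from Hill fits of concentration-response data; tetraoctylammonium bromide positive control.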

The nature of assay [12]: Cell Viability - LYMP2-012 (AID 982).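 Also: cellular ATP by luciferase luminescence where a drop means cytotoxicity; cells exposed to compound for one day before reading; nearly all actives have a fitted effect of over 55% in size.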 Also: potency is read from the fitted curve at half-maximal effect. The settings on record: LYMP2-012 lymphoblastoid cell viability qHTS; series mostly up to 92.2 µM.
Assay [13] is described as follows: Cell Viability - LYMP2-014 (AID 983). Also: nearly all actives have a fitted effect of over 50% in size. Also: potency is read from the fitted curve at half-maximal effect. Particulars: LYMP2-014 lymphoblastoid cells, viability qHTS; series mostly up to 92.2 µM. A digest of the protocol:
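LYMP2-014 human lymphoblastoid cells, 2500/well, treated 24 h at 37 C in complete medium; viability by CellTiter-Glo ATP luminescence after 30 min at room temperature. AC50 from Hill fits of qHTS concentration-response; tetraoctylammonium bromide positive control.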

Assay [14] is described as follows: Cell Viability - LYMP2-016 (AID 984). Also: nearly all actives have a fitted effect of over 55% in size. Also: potency is read from the fitted curve at half-maximal effect. The settings on record: LYMP2-016 lymphoblastoid cell viability, qHTS; series mostly up to 92.2 µM. A digest of the protocol:
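Cells were seeded at 2500 per well and rested 5 hr before a 24 hr compound exposure at 37 C. Viability was then gauged as cellular ATP by luciferase luminescence, with AC50 values fitted to the Hill equation.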

Assay [15] in a line: Cell Viability - LYMP2-018 (AID 985). Also: nearly all actives have a fitted effect of over 50% in size. Also: potency is read from the fitted curve at half-maximal effect. Particulars: LYMP2-018 lymphoblastoid cells, viability (qHTS); series mostly up to 92.2 µM. A digest of the protocol: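 Human lymphoblastoid LYMP2-018 cells, 2500/well, settled 5 hr at 37 C then exposed to compound 24 hr at 37 C; intracellular ATP measured by CellTiter-Glo luminescence. AC50 from Hill-equation concentration-response fits.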

The nature of assay [16]: Cell Viability - LYMP2-022 (AID 987). Also: nearly all actives have a fitted effect of over 55% in size. Also: potency is read from the fitted curve at half-maximal effect. The settings on record: LYMP2-022 lymphoblastoid cell viability; series mostly up to 92.2 µM. The procedure, abridged: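 LYMP2-022 lymphoblastoid cells (2500/well, complete medium) were treated with compounds for 24 hours at 37 C; intracellular ATP was then read by CellTiter-Glo luminescence after 30 min at room temperature. AC50 values were derived from Hill-equation fits.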

A short description of assay [17]: Cell Viability - LYMP2-024 (AID 988). Also: nearly all actives have a fitted effect of over 60% in size. Also: potency is read from the fitted curve at half-maximal effect. The settings on record: LYMP2-024 lymphoblastoid cell viability; series mostly up to 92.2 µM. The procedure, abridged: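 Human lymphoblastoid LYMP2-024 cells (2500/well) rested 5 hr, then treated with compound for 24 hr at 37 C in complete medium. Viability was measured as intracellular ATP by CellTiter-Glo luminescence. AC50 values came from Hill-equation fits.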

Assay [18] can be described thus: Cell Viability - LYMP1-002 - Assay at 24 hr (AID 993). Also: potency is read from the fitted curve at half-maximal effect. The settings on record: LYMP1-002 lymphoblastoid cells viability; series mostly up to 92.2 µM. A digest of the protocol: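 Human lymphoblastoid LYMP1-002 cells (2500/well) treated 24 h at 37 °C; viability as intracellular ATP by CellTiter-Glo luminescence. Tetraoctylammonium bromide as positive control; AC50 from Hill-equation fits of qHTS concentration-response.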

Assay [19] is described as follows: Cell Viability - LYMP1-002 - Assay at 40 hr (AID 994). Also: nearly all actives have a fitted effect of over 60% in size. Also: potency is read from the fitted curve at half-maximal effect. The settings on record: LYMP1-002 lymphoblastoid cell viability; series mostly up to 92.2 µM. A digest of the protocol:
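LYMP1-002 human lymphoblastoid cells (2500/well, complete medium) were treated with compounds for 40 hr at 37 C. Intracellular ATP was measured by CellTiter-Glo luminescence, and AC50 values came from Hill-equation fits of concentration-response data; tetraoctylammonium bromide was the positive control.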

Setting [20] is: measured here: cell count channel max response.
The mark [21] stands for this setting: measured here: lipid channel max response.

“And” between values parts separate entries of the source, which are not always exact repeats. Equal entries are not always repeated. Results filed as inconclusive are left out. The source made the active and inactive calls. Unless noted, calls follow the shape of the dose curve; as a rule, active = well fitted curve in the direction sought with a large enough effect; inconclusive = small, poorly fitted or top-dose-only effect, or another doubt; inactive = no such curve, though single readings can be large; an effect the other way counts as inactive or inconclusive.

Sequence of DNA repair nuclease/redox regulator APEX1 (Homo sapiens) (P27695 whole entry, looked up): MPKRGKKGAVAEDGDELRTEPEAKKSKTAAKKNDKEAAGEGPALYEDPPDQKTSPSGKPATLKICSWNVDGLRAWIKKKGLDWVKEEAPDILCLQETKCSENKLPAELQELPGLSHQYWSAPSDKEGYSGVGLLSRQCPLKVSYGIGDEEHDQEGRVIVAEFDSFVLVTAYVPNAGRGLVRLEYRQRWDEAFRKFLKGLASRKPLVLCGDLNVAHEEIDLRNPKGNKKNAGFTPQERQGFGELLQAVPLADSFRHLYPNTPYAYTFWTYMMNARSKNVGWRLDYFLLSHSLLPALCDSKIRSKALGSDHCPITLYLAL
Sequence of Alpha-galactosidase A (Homo sapiens) (P06280 whole entry, looked up): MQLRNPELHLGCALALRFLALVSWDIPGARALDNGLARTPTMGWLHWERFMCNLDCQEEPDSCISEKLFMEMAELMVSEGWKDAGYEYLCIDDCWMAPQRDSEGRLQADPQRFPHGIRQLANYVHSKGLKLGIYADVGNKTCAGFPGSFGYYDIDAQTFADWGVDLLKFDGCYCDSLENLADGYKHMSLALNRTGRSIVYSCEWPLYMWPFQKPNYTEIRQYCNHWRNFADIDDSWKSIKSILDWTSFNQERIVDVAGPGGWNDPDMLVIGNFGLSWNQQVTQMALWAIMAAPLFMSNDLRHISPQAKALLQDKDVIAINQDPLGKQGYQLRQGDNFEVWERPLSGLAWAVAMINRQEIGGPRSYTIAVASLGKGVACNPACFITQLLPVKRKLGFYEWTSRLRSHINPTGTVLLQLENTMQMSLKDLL

With `Cc1cc(=O)n(-c2ccccc2)n1C`, the results for the activity change, negative = inhibition in assay [1] (at 25.7 µM (top of the series)) and in assay [1] (at 57.5 µM (top of the series)) were 1.11% (inactive) and 0.266% (inactive), respectively. In addition, the max response in assay [1] (setting [20]) is -1.15% and 10.6%; in assay [1] (setting [21]), 1.09% and 14.3%.
On to `CCCCC1=NC2(CCCC2)C(=O)N1Cc1ccc(-c2ccccc2-c2nn[nH]n2)cc1`, for which the activity change, negative = inhibition in [1] (at 57.5 µM (top of the series)) was -6.83% (inactive). Moreover, the max response worked out at 15.4% in assay [1] (setting [20]) and 9.2% in [1] (setting [21]).
Consider `c1ccc(-c2ccc(C(c3ccccc3)n3ccnc3)cc2)cc1` (centres undefined), for which the activity change, negative = inhibition in assay [1] (at 57.5 µM (top of the series)) is 13.6% (inactive). In addition, the values for the max response in assay [1] (setting [20]) and in [1] (setting [21]) were 10.1% and 27.7%, respectively.
Turning to `CCOc1ccc(Cc2nccc3cc(OCC)c(OCC)cc23)cc1OCC`, the activity change, negative = inhibition in assay [1] (at 57.5 µM (top of the series)) is -21.1% (inactive). Further, the results for the max response in assay [1] (setting [20]) and in [1] (setting [21]) were -4.38% and -26.4%, respectively.
As to `C[N+]1(CCCCC[N+]2(C)CCCC2)CCCC1`, the outcome in assay [2], in [3] and in assay [5] was inactive. The activity change, negative = inhibition in [1] (at 25.7 µM (top of the series)) was -1.41% (inactive); in assay [1] (at 57.5 µM (top of the series)), 3.44% (inactive) and 1.51% (inactive). The max response in [1] (setting [20]) was -13.3% and 5.22% and -4.18%; in assay [1] (setting [21]), -15.5% and 11.1% and -3.95%. In addition, the Potency result in assay [4], in assay [6], in assay [7] and in assay [8] was “inactive” each time.
With `O=C1c2ccccc2C(=O)C1c1ccccc1`, the activity change, negative = inhibition was -0.708% (inactive) in assay [1] (at 25.7 µM (top of the series)) and 10.4% (inactive) in assay [1] (at 57.5 µM (top of the series)). The max response is -13.1% and 15.4% in assay [1] (setting [20]); -14% and 33.1% in assay [1] (setting [21]).
Turning to `CCOC(=O)n1ccn(C)c1=S`, the activity change, negative = inhibition in [1] (at 25.7 µM (top of the series)) was -1.84% (inactive); in [1] (at 57.5 µM (top of the series)), 8.2% (inactive). Also, the max response is -4.79% and 2.58% in [1] (setting [20]); -8.09% and 22% in assay [1] (setting [21]).
With `CCCCOc1ccc(OCCCN2CCOCC2)cc1`, the activity change, negative = inhibition in assay [1] (at 25.7 µM (top of the series)) was -0.243% (inactive). The max response in assay [1] (setting [20]) and in [1] (setting [21]) was -13.4% throughout.
`O=C1CCC(c2ccc(-n3ccnc3)cc2)=NN1`: the call in [2], in assay [3], in [5] and in [9] was inactive. Also, the Potency entry in assay [4], in [6], in assay [7] and in assay [8] was “inactive” throughout.
As for `C=CCc1ccc(O)c(OC)c1`, the Potency result in [10], in assay [11], in [12], in assay [13], in assay [14] and in [15] was “inactive” in each case. Also, the Potency entry in [16], in assay [17], in assay [18] and in [19] was “inactive” in each case. Also, the activity change, negative = inhibition in assay [1] (at 57.5 µM (top of the series)) was 13.1% (inactive) and 1.99% (inactive). The max response in assay [1] (setting [20]) is 19.8% and 9.66%; in assay [1] (setting [21]) it was 40.9% and 11.8%.
For `CC(C)(C)CC(C)(C)c1ccc(OCCOCC[N+](C)(C)Cc2ccccc2)cc1`, the Potency is 31.6 µM (active) in assay [10]; 31.6 µM (active) in assay [11]; 20 µM (active) in [12]; 31.6 µM (active) in [13]; 31.6 µM (active) in [14]; 25.1 µM (active) in [15]. For the same molecule, the Potency in [16] was 15.8 µM (active); in assay [17] it was 31.6 µM (active); in assay [18] it was 50.1 µM (active); in [19], 39.8 µM (active).
For the molecule `CN(C)/N=N/c1nc[nH]c1C(N)=O`, the Potency entry in assay [10], in assay [11], in [12], in assay [13], in assay [14] and in assay [15] was “inactive” throughout. Further, the Potency entry in [16], in assay [17], in assay [18] and in [19] was “inactive” each time. In addition, the activity change, negative = inhibition in [1] (at 57.5 µM (top of the series)) is 6.55% (inactive). In addition, the values for the max response in assay [1] (setting [20]) and in assay [1] (setting [21]) were 10% and 19.3%, respectively.
